According to the antibiotic and cytotoxicity screens of Wong et al. (2023):
Hit rate of the full screen: of about 39,000 compounds, about 3,300 (8.5%) were called active. The sample holds actives, similar compounds and a random draw of the others, so the mix is not that of the screen.

The compounds below were run on HepG2 (assay: cytotoxicity call (relative viability < 0.9)). Details: 10 µM.

| SMILES | cytotoxicity call |
| --- | --- |
| CNC(=O)C[C@H]1Nc2ccccc2NC1=O | inactive |
| Cc1noc(C)c1S(=O)(=O)Nc1ccc2c(c1)CC(=O)N([C@H](C)CO)C[C@H](C)[C@H](CN(C)S(=O)(=O)c1ccccc1)O2 | inactive |
| C[C@@H]1CN([C@@H](C)CO)C(=O)c2cccc(NC(=O)c3ccncc3)c2O[C@@H]1CN(C)S(=O)(=O)c1cn(C)cn1 | inactive |
| Cc1ccc(S(=O)(=O)Nc2ccc3c(c2)C(=O)N([C@H](C)CO)C[C@H](C)[C@@H](CN(C)Cc2ccc(C(F)(F)F)cc2)OCCCC[C@@H](C)O3)cc1 | inactive |
| C[C@@H]1CN([C@@H](C)CO)C(=O)c2ccccc2-c2ccccc2CO[C@@H]1CN(C)C(=O)Nc1ccc(-c2ccccc2)cc1 | inactive |
| COc1ccc([C@H]2CC=CC[C@H](C)Oc3ccccc3C(=O)N(C)[C@H](Cc3ccccc3)C(=O)N2)c(OC)c1 | inactive |
| C[C@@H]1CN([C@H](C)CO)C(=O)c2cc(NC(=O)NC3CCCCC3)ccc2O[C@H]1CN(C)Cc1ccc(C(F)(F)F)cc1 | inactive |
| C[C@H](NC(=O)c1c(N)nn2cccnc12)c1cc2cccc(C#Cc3cnn(C)c3)c2c(=O)n1-c1ccccc1 | active |
| C[C@H](CO)N1C[C@H](C)[C@H](CN(C)C(=O)Nc2ccccc2)Oc2ccc(NC(=O)Nc3ccc(C(F)(F)F)cc3)cc2C1=O | active |
| Cc1n[nH]c(NCc2ccco2)nc1=O | inactive |
| C[C@@H]1CCCCO[C@@H](CN(C)Cc2ccc(Cl)c(Cl)c2)[C@@H](C)CN([C@H](C)CO)C(=O)c2cc(NC(=O)CCCN(C)C)ccc2O1 | active |
| O=C1C(O)=C(O)C(=O)C(O)=C1O | active |
| COc1ccc(S(=O)(=O)Nc2ccc3c(c2)C(=O)N([C@@H](C)CO)C[C@H](C)[C@@H](CN(C)S(=O)(=O)c2ccc(OC)cc2)O3)cc1 | inactive |
| C[C@@H]1CCCCO[C@H](CN(C)C(=O)NC2CCCCC2)[C@@H](C)CN([C@@H](C)CO)C(=O)c2cc(NS(=O)(=O)c3cccs3)ccc2O1 | inactive |
| C[C@@H]1CCCCO[C@H](CN(C)Cc2ccc(C(F)(F)F)cc2)[C@H](C)CN([C@@H](C)CO)C(=O)c2cc(NC(=O)Nc3ccc4c(c3)OCO4)ccc2O1 | active |
| CC(=O)O[C@@H](C)C[N+](C)(C)C | inactive |
| C[C@H](CO)N1C[C@H](C)[C@@H](CN(C)Cc2ccc(-c3ccccc3)cc2)Oc2ccc(NC(=O)Nc3ccccc3)cc2C1=O | active |
| COc1cc2c(cc1OC)-c1c(oc3c4c(ccc3c1=O)OC(C)(C)C=C4)CO2 | active |
| C[C@@H]1CCCCO[C@@H](CN(C)CC2CC2)[C@H](C)CN([C@@H](C)CO)C(=O)c2cc(NC(=O)c3ccccc3)ccc2O1 | inactive |
| C[C@@H]1CN([C@H](C)CO)C(=O)Cc2cc(NC(=O)CCC(F)(F)F)ccc2O[C@H]1CN(C)Cc1ccc(C(F)(F)F)cc1 | active |
| COc1ccc2c3c(n(c2c1)C)[C@@H](CO)N(C[C@]13CN(C1)S(=O)(=O)c1ccc(cc1)C)S(=O)(=O)c1ccc(cc1)C | inactive |

| SMILES | cytotoxicity call |
| --- | --- |
| CCCNC(=O)N1C[C@H](C)[C@H](OC)CN(C)C(=O)c2ccc(NS(=O)(=O)CC(F)(F)F)cc2OC[C@@H]1C | inactive |
| COc1cc(CCC(=O)O)oc(=O)c1 | inactive |
| Cc1ccc(S(=O)(=O)N(C)C[C@H]2Oc3ccc(NS(=O)(=O)c4cn(C)cn4)cc3CC(=O)N([C@H](C)CO)C[C@@H]2C)cc1 | inactive |
| C[C@@H]1CN([C@@H](C)CO)C(=O)c2cc(NC(=O)CCCN(C)C)ccc2O[C@H]1CN(C)Cc1ccccc1 | inactive |
| Clc1ccc2c(c1)[C@H]1C=CC[C@@H]1[C@@H](c1ccccc1)N2 | inactive |
| C[C@H]1CN([C@@H](C)CO)C(=O)Cc2cc(NC(=O)Nc3cccc4c3CCCC4)ccc2O[C@H]1CN(C)S(=O)(=O)c1ccc(Cl)cc1 | inactive |
| C[C@H]1CN([C@@H](C)CO)C(=O)Cc2cc(NC(=O)Nc3ccc4c(c3)OCO4)ccc2O[C@H]1CN(C)Cc1ccc(C(=O)Nc2ccccc2N)cc1 | active |
| COc1ccc(NC(=O)Nc2ccc3c(c2)C(=O)N([C@@H](C)CO)C[C@H](C)[C@H](CN(C)Cc2ccc(C(F)(F)F)cc2)OCCCC[C@@H](C)O3)cc1 | inactive |
| C[C@@H]1CN([C@H](C)CO)C(=O)Cc2cc(NC(=O)Nc3cccc4ccccc34)ccc2O[C@@H]1CN(C)Cc1ccc(C(=O)O)cc1 | inactive |
| Cc1noc(C)c1NC(=O)Nc1ccc2c(c1)C(=O)N([C@H](C)CO)C[C@@H](C)[C@@H](CN(C)C(=O)Nc1ccccc1)OCCCC[C@@H](C)O2 | inactive |
| Cc1ccc(S(=O)(=O)N(C)C[C@H]2Oc3ccc(NC(=O)CCN4CCOCC4)cc3C(=O)N([C@@H](C)CO)C[C@H]2C)cc1 | inactive |
| C[C@@H]1CN([C@H](C)CO)C(=O)c2cccc(NC(=O)c3cnccn3)c2O[C@H]1CN(C)CC1CCCCC1 | inactive |
| Cc1ccc(=O)[nH]n1 | inactive |
| C[C@@H]1CCCCO[C@H](CN(C)C(=O)Nc2ccc3c(c2)OCO3)[C@H](C)CN([C@@H](C)CO)C(=O)c2cc(NC(=O)NC3CCCCC3)ccc2O1 | inactive |
| C[C@H]1CN([C@@H](C)CO)C(=O)c2cc(NC(=O)Cc3ccccc3)ccc2O[C@H]1CN(C)Cc1ccc(-c2ccccc2)cc1 | inactive |
| C[C@@H]1CN([C@H](C)CO)C(=O)c2cccc(NC(=O)C3CCCCC3)c2O[C@@H]1CN(C)S(=O)(=O)c1cn(C)cn1 | inactive |
| COc1ccccc1CNC(=O)C[C@@H]1C[C@H]2c3cc(NC(=O)Nc4ccc(C(F)(F)F)cc4)ccc3O[C@H]2[C@@H](CO)O1 | active |
| COc1ccc(CN(C)C[C@@H]2OCCCC[C@H](C)Oc3ccc(NC(=O)Nc4ccc(F)cc4)cc3C(=O)N([C@@H](C)CO)C[C@@H]2C)cc1 | active |
| Cc1noc(C)c1S(=O)(=O)Nc1ccc2c(c1)C(=O)N([C@@H](C)CO)C[C@@H](C)[C@@H](CN(C)C(=O)Nc1ccc3c(c1)OCO3)O2 | inactive |
| C[C@@H]1CN([C@H](C)CO)S(=O)(=O)c2ccc(C#CC3CC3)cc2O[C@H]1CN(C)C(=O)C1CCCCC1 | inactive |
| O=C(C[C@@H]1CC[C@H](NS(=O)(=O)c2ccccc2)[C@@H](CO)O1)NCc1ccncn1 | inactive |

| SMILES | cytotoxicity call |
| --- | --- |
| C[C@H]1CN([C@@H](C)CO)C(=O)c2cc(NC(=O)c3ccncc3)ccc2O[C@@H]1CN(C)Cc1ccc(Oc2ccccc2)cc1 | inactive |
| COc1ccc([Si](C)(C)[C@H]2[C@H](CC(=O)N3Cc4ccccc4C[C@H]3CO)O[C@@]3(C(=O)N(Cc4cccc(N5CCOC5=O)c4)c4ccccc43)[C@@H]2C)cc1 | inactive |
| CCO[C@@H]1OC(C(=O)N2CCN(Cc3ccccc3)CC2)=C[C@H](c2cn(C(C)=O)c3ccccc23)[C@H]1CCCOC(=O)NCCCCCC(=O)NO | inactive |
| COc1ccc2c3c([nH]c2c1)[C@@H](CO)N(CC1CCCCC1)C[C@]13CCN(CC1)C(=O)NC1CCCC1 | inactive |
| COC(=O)c1cccnc1 | inactive |
| C[C@H]1CN([C@@H](C)CO)C(=O)c2cc(NC(=O)Nc3ccccc3)ccc2O[C@@H]1CN(C)Cc1ccc(Oc2ccccc2)cc1 | active |
| Cc1noc(C)c1NC(=O)N(C)C[C@H]1Oc2ccc(NC(=O)NC(C)C)cc2CC(=O)N([C@@H](C)CO)C[C@H]1C | inactive |
| Cc1ccc(S(=O)(=O)Nc2ccc3c(c2)CC(=O)N([C@H](C)CO)C[C@@H](C)[C@H](CN(C)C(=O)Nc2cccc4ccccc24)O3)cc1 | inactive |
| COc1ccc(NC(=O)Nc2ccc3c(c2)CC(=O)N([C@@H](C)CO)C[C@H](C)[C@@H](CN(C)Cc2ccc(Cl)c(Cl)c2)O3)cc1 | active |
| COc1ccc(S(=O)(=O)N(C)C[C@H]2Oc3ccc(NS(=O)(=O)c4cccs4)cc3C(=O)N([C@@H](C)CO)C[C@H]2C)cc1 | inactive |
| Cc1noc(C)c1NC(=O)N(C)C[C@H]1Oc2ccc(NC(=O)Nc3cccc4ccccc34)cc2CC(=O)N([C@@H](C)CO)C[C@H]1C | inactive |
| CO[C@@H]1[C@@H](O[C@@H]2O[C@H](C)[C@@H](O[C@H]3C[C@@](C)(O)[C@@H](OC(=O)CC(C)C)[C@H](C)O3)[C@H](N(C)C)[C@H]2O)[C@@H](CC=O)C[C@@H](C)[C@@H](O)/C=C\C=C/C[C@@H](C)OC(=O)C[C@H]1OC(C)=O | inactive |
| C[C@H]1CN([C@@H](C)CO)S(=O)(=O)c2ccc(C#CCN(C)C)cc2O[C@H]1CN(C)S(C)(=O)=O | inactive |
| COc1cc(OC)c(C(=O)CCCN2CCCC2)c(OC)c1.Cl | inactive |
| C[C@H]1CN([C@@H](C)CO)C(=O)Cc2cc(NC(=O)c3ccncc3)ccc2O[C@@H]1CN(C)Cc1ccncc1 | inactive |
| Cc1ccc(S(N)(=O)=O)cc1 | inactive |
| NCc1c[nH]nc1-c1ccccc1 | inactive |
| C[C@H]1CCCCO[C@H](CN(C)C(=O)Nc2ccc(C(F)(F)F)cc2)[C@@H](C)CN([C@@H](C)CO)C(=O)c2cc(N(C)C)ccc2O1 | inactive |
| COc1ccc(CN(C)C[C@@H]2OCCCC[C@H](C)Oc3ccc(NS(=O)(=O)c4ccc(Cl)cc4)cc3C(=O)N([C@H](C)CO)C[C@@H]2C)cc1 | active |
| O=S(=O)(NCc1ccco1)N1CCOCC1 | inactive |
